Test results as given in PubChem BioAssay.

Assays:
[1] = target: Tumor necrosis factor receptor superfamily member 10B (Homo sapiens) (UniProt O14763); experiment: viability loss of caspase-8 NB7 cells with TRAIL – with/without TRAIL, luminescence panel, confirmation (AID 651596); conditions: NB7 neuroblastoma + caspase-8, TRAIL sensitization, NB7 Caspase-8, with TRAIL, mean of runs, at 10 µM, stronger effect = higher value
[2] = as above; conditions: NB7 neuroblastoma + caspase-8, without TRAIL, NB7 Caspase-8, without TRAIL, mean of runs, at 10 µM
[3] = target: Tumor necrosis factor receptor superfamily member 10B (Homo sapiens) (UniProt O14763); experiment: compound enhancement of TRAIL-induced cell killing – NB7 cells plus caspase-8, luminescence, panel, dose response (AID 652002); conditions: NB7 neuroblastoma +caspase-8, TRAIL sensitization, luminescence viability, NB7+Caspase-8, with TRAIL, run 1; at 12.5 µM (top of the series)
[4] = target: Tumor necrosis factor receptor superfamily member 10B (Homo sapiens) (UniProt O14763); experiment: as above; conditions: NB7 neuroblastoma +caspase-8, TRAIL sensitization, luminescence viability, NB7+Caspase-8, with TRAIL, run 2; at 12.5 µM (top of the series)
[5] = as above; conditions: NB7 neuroblastoma +caspase-8, no TRAIL, compound-alone cytotoxicity counter-screen, luminescence viability, NB7+Caspase-8, run 1; at 12.5 µM (top of the series) unless noted
[6] = as above; conditions: NB7 neuroblastoma +caspase-8, no TRAIL, compound-alone cytotoxicity counter-screen, luminescence viability, NB7+Caspase-8, run 2; at 12.5 µM (top of the series) unless noted

Sequence of Tumor necrosis factor receptor superfamily member 10B (Homo sapiens) (O14763 whole entry, looked up): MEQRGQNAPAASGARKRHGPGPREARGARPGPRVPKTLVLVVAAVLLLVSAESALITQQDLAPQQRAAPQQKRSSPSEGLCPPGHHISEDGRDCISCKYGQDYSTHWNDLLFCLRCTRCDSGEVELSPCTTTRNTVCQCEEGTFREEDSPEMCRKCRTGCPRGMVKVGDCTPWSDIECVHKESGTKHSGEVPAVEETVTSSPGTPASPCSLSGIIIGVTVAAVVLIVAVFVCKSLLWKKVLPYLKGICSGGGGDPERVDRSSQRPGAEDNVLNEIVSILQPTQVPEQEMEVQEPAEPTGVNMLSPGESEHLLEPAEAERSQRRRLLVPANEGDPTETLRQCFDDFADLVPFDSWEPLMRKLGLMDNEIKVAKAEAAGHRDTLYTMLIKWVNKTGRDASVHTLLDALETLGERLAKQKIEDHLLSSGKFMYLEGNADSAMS

Row | Structure (SMILES) | activity [1] [%] | activity [2] [%] | activity, % sensitization [3] [%] | activity, % sensitization [4] [%] | activity, % sensitization [5] [%] | activity, % sensitization [6]
1 | O=C(NC(=O)c1ccccc1)Nc1ccccc1 | 54.2 | 49.9 | 28.7 | 6.32 | 7.63 | -8.56%
2 | O=c1[nH]c(N/N=C\c2ccc3c(c2)OCO3)nc2ccccc12 | 53.6 | 50.5 | 33.9 | 44.5 | 38.2 | 35.1%
3 | COC(=O)c1ccc(/C=C(\C#N)c2ccccn2)cc1 | 51 | 40.8 | -7.25 | -19.4 | -8.36 | -11%
4 | NNC(=O)C1CCCn2c1nc1sc3c(c1c2=O)CCCC3 (centres undefined) | 51 | 52.8 | 5.3 | -9.76 | -17.6 | 12.5%
5 | O=C1c2ccc(Cl)cc2S(=O)(=O)c2cccc(C(=O)N3CCC(Cc4ccccc4)CC3)c21 | 70.8 | 26.7 | -6.25 | 3.7 | -20.1 | -5.15%
6 | O=C(Nc1ccc2c(c1)OCCO2)NC1CCCCC1 | 49.5 | 35.8 | 31.2 | 41.7 | 32.9 | 21%
7 | O=C(NNC(=O)c1cc(OCC(F)(F)F)ccc1OCC(F)(F)F)c1ccc(Cl)c(Cl)c1 | 63.5 | 50.9 | -9.65 | 2.58 | -2.88 | 0.592%
8 | O=C(NCC1CCCO1)c1ccc2c3n(nc2c1)-c1ccccc1CO3 (centres undefined) | 52.9 | 54.6 | 29.1 | 41.5 | 21 | 11.7%
9 | COc1ccccc1/C=C/C=N/n1c(-c2cc(-c3ccccc3)n[nH]2)n[nH]c1=S | 71.2 | 39.3 | -29.9 | -8.86 | 10.6 | -34.4%
10 | CCC(C)c1ccc(O)c(NC(=S)NC(=O)c2cccs2)c1 (centres undefined) | 56.5 | 54.3 | 40.5 | 49.3 | 56.2 | 41.9%
11 | O=C(N/N=C/c1cccc(OC(=O)c2ccco2)c1)c1ccc(F)cc1 | 57.1 | 28.9 | 54.4 | 46.3 | 49.2 | 40.8%
12 | Cc1ccc(-n2nnc(-c3cccnc3Cl)n2)cc1 | 56.4 | 47.5 | 33.6 | -11.1 | 12 | -10.2%
13 | O=C(Nc1ccc2[nH]ccc2c1)c1cccs1 | 64 | 52.9 | 48.2 | 52.7 | 46.5 | 43.5%
14 | Cc1ccc2c(c1)C(=NC1CCCCC1)c1cc3ccccc3nc1-2 | 62.8 | 51.2 | -15 | -9.21 | 10.4 | -8.89%
15 | CC(C)C[C@H](NC(=O)c1nc[nH]c1C(=O)N[C@@H](CC(C)C)C(=O)OCc1ccccc1)C(=O)OCc1ccccc1 | 71.4 | 38.8 | -20.3 | 9.61 | 0.235 | -15.4%
16 | O=C(Oc1c(CN2CCOCC2)cc(Cl)c2cccnc12)c1cccs1 | 53.1 | 53.5 | 24.4 | 44.5 | 8.65 | -4.1%
17 | Fc1ccc(-c2cnn3c(-c4ccncc4)ccnc23)cc1 | 49.5 | 48.7 | -13.8 | -2.37 | 13.2 | -12.3%
18 | COc1ccc(/C=N/Nc2nc3ccccc3c(=O)n2-c2ccccc2)cc1OC | 62.5 | 48.6 | 47.9 | 45.1 | 41 | 44.3%
19 | CCOc1ccc(NC(=O)c2ccco2)cc1 | 55.9 | 49.6 | 43 | 43.3 | 45.1 | 31.6%
20 | CC(C)(C)OC(=O)NCc1ccc(NC(=O)c2nc[nH]c2C(=O)N[C@@H](Cc2ccccc2)C(=O)OCc2ccccc2)cc1 | 63.8 | 11.5 | -11 | 1.84 | -8.6 | -21.5%
21 | CCOC(=O)C(=C1Nc2ccccc2N1)n1c(-c2cccnc2)nc2ccccc21 | 55.9 | 52 | 44.5 | 36.8 | -4.97 | 41.7%
22 | O=C(N/N=C/c1ccc2cccnc2c1)c1ccco1 | 47.2 | 37 | 37.5 | 50.7 | 39.1 | 35.6%
23 | O=C(ONC1=NCCCCC1)c1ccc(Cl)cc1 | 89.3 | 47.2 | 16.1 | 23.5 | 7.61 | 44.2%
24 | O=C(c1cnc(Cl)c(Cl)c1)N1CCN(S(=O)(=O)c2ccc3ccccc3c2)CC1 | 45.5 | 25.1 | -9.83 | -9.66 | 3.76 | -5.02%
25 | CC1(C)N=C(N)N=C(N)N1c1ccc(Oc2ccc(Cl)cc2)c(Cl)c1 | 57.3 | 51 | 50.2 | 62.6 | 60.3 | 68.3% [at 6.25 µM]
26 | O=c1cc(-c2ccccc2)nc2cc(-c3ccc(F)cc3)[nH]n12 | 57.6 | 47 | 5.68 | -3.23 | -19 | -21.3%
27 | O=C1c2ccc3c4c(ccc(c24)C(=O)N1c1cccc(O)c1)C(=O)N(c1cccc(O)c1)C3=O | 63.2 | 53.8 | 52.1 | 35.7 | 29.8 | 21.3%
28 | Cc1ccc2c(c1)-c1nc3ccccc3cc1C2=NC1CCCCC1 | 49.6 | 41.6 | 26.1 | 46.1 | 4.61 | -9.3%
29 | O=C1CCCc2nc(N3CCc4ccccc43)ncc21 | 45.5 | 25.6 | 22.4 | -9.35 | 0.829 | -3.85%
